Assay results taken from PubChem BioAssay AID1918 (Vanderbilt High Throughput Screening Facility, 2009).
Out of some 130,000 compounds screened, about 2,500 (1.9%) were called active.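 Rule for the calls: active = signal ratio slope over the read window, or its plate-corrected B-score, at least 3 SD from the plate mean, either direction; inactive = the rest.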 The full list was thinned out, with actives kept by preference.

These compounds were tested against ATP-sensitive inward rectifier potassium channel 1 (Homo sapiens) (UniProt P48048) (assay: ROMK potassium channel modulators, primary screen, cell-based, thallium flux, MLSMR library (AID 1918;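 note: B-score of the F/F0 ratio slope over 7 to 12 s after thallium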)). Settings: Tet-inducible ROMK, thallium flux fluorescence; at 10 µM; actives lie on both sides.
Sequence of ATP-sensitive inward rectifier potassium channel 1 (Homo sapiens) (P48048 whole entry, looked up): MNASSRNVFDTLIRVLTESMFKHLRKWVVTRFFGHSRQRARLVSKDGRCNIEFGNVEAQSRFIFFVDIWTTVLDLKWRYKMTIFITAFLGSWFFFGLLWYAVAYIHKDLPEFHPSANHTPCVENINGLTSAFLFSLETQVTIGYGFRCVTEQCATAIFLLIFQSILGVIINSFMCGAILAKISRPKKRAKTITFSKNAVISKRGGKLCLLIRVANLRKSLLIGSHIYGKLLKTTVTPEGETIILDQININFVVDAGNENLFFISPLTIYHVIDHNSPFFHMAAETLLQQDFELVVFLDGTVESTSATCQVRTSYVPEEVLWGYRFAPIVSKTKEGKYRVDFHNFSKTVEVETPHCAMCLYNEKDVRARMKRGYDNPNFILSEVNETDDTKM
For `COC(=O)Cc1nc2ccccc2[nH]1`, the B-score was -0.0215 (inactive). For `Cc1cccn2c(=O)c3cc(C(=O)N4COCC4(C)C)n(C)c3nc12`, the B-score was -4.56 (active). With `COc1cccc(C(=O)Nc2cccnc2)c1OC` the B-score was 1.32 (inactive). In the case of `C(=N\N1CCN(c2ccccn2)CC1)/C1=C(N2CCOCC2)C(=C/c2ccccc2)/CC1`, the B-score was -0.00313 (inactive). For `CN1CCN(CC(=O)Nc2cccc([N+](=O)[O-])c2)CC1`, the B-score was 0.51 (inactive). With `NC(=O)C1(C(N)=O)OC1c1ccc(Cl)cc1Cl` (centres undefined) the B-score was 0.219 (inactive). In the case of `CCOCCCNCc1cc(Br)ccc1OCC`, the B-score was -0.61 (inactive). For `CC(C)(C)CC(C)(C)NCC(O)COCCOc1ccc(Br)cc1` (centres undefined), the B-score was -3.09 (active). In the case of `O=C(Nc1cccc([N+](=O)[O-])c1)Nc1ccc(Cl)cn1`, the B-score was 0.868 (inactive). In the case of `CCCC(c1nnnn1C(C)(C)C)N1CCN(Cc2ccccc2)CC1` (centres undefined), the B-score was -13.3 (active). `CCN(CC)C(=O)CN(c1cccc([N+](=O)[O-])c1)S(=O)(=O)c1ccccc1` was tested, and the B-score was 0.165 (inactive). In the case of `CN(C)/C=C(/C(=O)c1ccc(Cl)c(Cl)c1)c1nnnn1-c1ccccc1`, the B-score was -2.28 (active). For `CC(=O)c1cccc(CN2CCC(CO)(Cc3ccccc3)CC2)c1`, the B-score was -0.319 (inactive). `COc1ccc(N(CC(=O)Nc2ccc(C)cc2C)S(=O)(=O)c2ccccc2[N+](=O)[O-])c(OC)c1` was tested, and the B-score was -0.208 (inactive). For `CCc1nnc(NC(=O)CSc2nc(SC)ns2)s1`, the B-score was -0.0846 (inactive). `O=C(c1ccc2c(c1)C(=O)N(c1ccc(Cl)cc1)C2=O)N1CCN(c2ccccn2)CC1` was tested, and the B-score was 0.202 (inactive). `O=C(Nc1ccccc1Cl)/C(Cl)=C(\Cl)S(=O)c1ccccc1` (centres undefined) was tested, and the B-score was -4.2 (active). With `CCC(c1nnnn1C1CCCC1)N(Cc1cccs1)Cc1cc2cccc(C)c2[nH]c1=O` (centres undefined) the B-score was -3.89 (active). `CCOc1cc(NC(=S)NCCCN(C)C)c(OCC)cc1NC(=O)C1CC1` was tested, and the B-score was 0.491 (inactive). With `O=S(=O)(NCc1ccco1)c1cnc(Cl)c(Cl)c1` the B-score was 0.266 (inactive). In the case of `CC(C)OCCCNc1ncnc2c1[nH]c1ccc(F)cc12`, the B-score was -2.49 (inactive). In the case of `COc1ccccc1-n1c(=S)[nH]c2c(sc(=S)n2-c2ccc(C)cc2C)c1=O`, the B-score was 2.35 (active). For `COc1cccc(NC(=S)N(Cc2ccc(C)cc2)Cc2ccccn2)c1`, the B-score was 0.0921 (inactive). For `CCCCc1nc(NCc2ccccc2)c(C#N)c2c1CCCC2`, the B-score was 0.19 (inactive). In the case of `O=C(NNC(=S)NCCCN1CCOCC1)c1ccncc1`, the B-score was -0.0357 (inactive). With `CCOC(=O)C1=C(C)N=c2s/c(=C\C(=O)OC)c(=O)n2C1c1ccc(OC)cc1` (centres undefined) the B-score was -6.39 (active). In the case of `Cc1ccc(S(=O)(=O)Nc2nc(N)n(-c3ccccc3)n2)cc1`, the B-score was 0.00772 (inactive). For `O=C(Cc1ccc([N+](=O)[O-])cc1)N/N=C/c1ccco1`, the B-score was -1.24 (inactive). `CC(C)C(=O)Nc1oc(-c2ccccc2)cc1C#N` was tested, and the B-score was -0.0567 (inactive). In the case of `O=C1CN(C(=O)COC(=O)c2cnc(Cl)c(Cl)c2)c2ccccc2N1`, the B-score was -0.857 (inactive). In the case of `Cc1cccc(NC(=S)Nc2ccc(Cl)c(Cl)c2)c1`, the B-score was 0.116 (inactive). In the case of `Cc1cc(C)n(-c2nc(C(F)(F)F)nc3ccccc23)n1`, the B-score was -0.0244 (inactive). In the case of `CN(/C(=N/S(=O)(=O)c1cccs1)c1ccccc1)c1ccc(O)cc1`, the B-score was 0.111 (inactive). In the case of `COc1ccc(CCNC(=O)COC(=O)Cc2cc(OC)c(OC)c(OC)c2)cc1`, the B-score was 0.986 (inactive). `CCOc1ccc2nc(N3CCCN(C(=O)Nc4ccccc4C)CC3)c(C#N)cc2c1` was tested, and the B-score was -5.81 (active). For `CCOc1ccc(-n2cnnn2)cc1S(=O)(=O)N1CCC(C)CC1C` (centres undefined), the B-score was -3.15 (active). With `CC(C)CN(CC(C)C)CC(O)CN(c1ccccc1)S(=O)(=O)c1ccccc1[N+](=O)[O-]` (centres undefined) the B-score was -2.88 (active). With `Cc1cccc(OP(=O)(Nc2c(C)n(C)n(-c3ccccc3)c2=O)Oc2cccc(C)c2)c1` the B-score was -0.868 (inactive). With `O=C(NC(=S)Nc1ccc(S(=O)(=O)N2CCOCC2)cc1)c1ccccc1[N+](=O)[O-]` the B-score was -0.648 (inactive). For `OCC1(Cc2ccccc2C(F)(F)F)CCN(Cc2cccc3cnccc23)CC1`, the B-score was -2.15 (inactive). In the case of `CCOc1ccccc1C1C(C(=O)OC)=CN(C)C=C1C(=O)OC`, the B-score was -3.43 (active). In the case of `N=c1n(CCc2ccccc2)c2ccccc2n1Cc1ccccc1F`, the B-score was -3.48 (active). With `CC(C)OCCCNC(=O)C1CC(=O)N(C2CCCCCCC2)C1` (centres undefined) the B-score was -0.488 (inactive). `COc1cccc(-c2ccc(SCC(=O)N3CCN(c4ccccc4)CC3)nn2)c1` was tested, and the B-score was 0.576 (inactive). `O=C(N/N=C/c1ccccn1)c1ccc(S(=O)(=O)N2CCCCCC2)cc1` was tested, and the B-score was 1.67 (inactive). With `COc1ccc(N2CCN(C(=O)C3CCN(S(=O)(=O)c4ccc(C)cc4)CC3)CC2)cc1` the B-score was 0.00237 (inactive). With `O=C(N/N=C/c1ccc([N+](=O)[O-])cc1)c1c[nH]c2ccccc12` the B-score was -0.0103 (inactive). For `CCCCNC(=O)c1ccc(-n2c(=S)[nH]c3ccccc3c2=O)cc1`, the B-score was 0.371 (inactive). `Cc1ccc(/C=C(\C#N)C(=O)Nc2cccc3ncccc23)o1` was tested, and the B-score was -0.963 (inactive). With `COCCNC(=O)CCCn1c(=O)c2ccccc2n(Cc2cccc([N+](=O)[O-])c2)c1=O` the B-score was -1.13 (inactive). With `CSc1cccc(NC(=S)N(Cc2ccccc2)Cc2ccccn2)c1` the B-score was -1.37 (active). With `CCS(=O)(=O)C1=NSC2=NC(=O)/C(=C\c3cc(C)n(-c4cccc(OC)c4)c3C)C(=N)N21` the B-score was 1.02 (inactive). For `CC(=O)n1c(C=Nc2ccccc2)c(O)c2ccccc21`, the B-score was -1.73 (inactive). `CC(C)CCN1CCN(C/C=C/c2ccco2)CC1CCO` (centres undefined) was tested, and the B-score was 0.0943 (inactive). `Cc1cs/c(=N\N=C\c2ccc(O)cc2)n1Cc1ccco1` was tested, and the B-score was -2.07 (inactive). With `C/C(=N/NC(=O)CSc1ccccn1)c1ccc([N+](=O)[O-])cc1` the B-score was -0.494 (inactive). For `FC(F)(F)c1cccc(Cc2noc(CN3CCC(N4CCCCC4)CC3)n2)c1`, the B-score was -0.1 (inactive). For `S=c1[nH]nc(-c2ccccc2)n1/N=C/c1c[nH]c2ccccc12`, the B-score was 1.36 (inactive). In the case of `O=C1Nc2ccc(Br)cc2/C1=N/N=C/C1=C(N2CCOCC2)C(=C\c2ccccc2)/CC1`, the B-score was 1.2 (inactive). `O=C(CN1C(=O)NC(Cc2ccccc2)(Cc2ccccc2)C1=O)NCC1CCCCC1` was tested, and the B-score was -4.09 (active). For `Cc1ccccc1N1CCN(CCCOc2ccc3c(C)cc(=O)oc3c2)CC1`, the B-score was -4.08 (active). `Cc1ccc(N2C(=O)SC(N(CC(=O)O)c3ccc(C)cc3)C2=O)cc1` (centres undefined) was tested, and the B-score was 0.244 (inactive). For `Cc1ccc(S(=O)(=O)N(C)C2(C)CCS(=O)(=O)C2)cc1` (centres undefined), the B-score was 1.47 (inactive). With `COc1ccccc1CC(NC(C)=O)C(=O)NC1CCN(C(=O)Nc2ccccc2Cl)CC1` (centres undefined) the B-score was -0.0342 (inactive).
